Inconclusive results are not listed. Entries that show only a call come without a potency. Activity calls are given as the source filed them. The call rests on the fitted dose curve; in most records, active means well fitted cell-killing curve with a large enough effect; inconclusive means small, poorly fitted or top-dose-only effect, or effect the other way; inactive means no such curve, though single readings can be large or run the other way.
assay: Quantitative High-Throughput drug screen in 47 multiple myeloma cell lines against the NCATS MIPE library collection: JJN3_DSMZ cell viability assay (AID 1918966; further: nearly all actives have a fitted effect of over 50% in size); conditions: JJN3 myeloma cells viability, CellTiter-Glo ATP, 48 h; series mostly up to 45.8 µM
Summary of the method: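 Primary qHTS used for cherry-picking: cells at 500/well, library compounds for 48 h (37C, 5% CO2), luminescent ATP assay.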
Potency means the concentration at half of the fitted maximal effect.

SMILES | Potency
COc1ccc(C(=O)CC(=O)c2ccc(C(C)(C)C)cc2)cc1 | 0.935 µM (active)
Oc1c(Cl)cc(Cl)c2cccnc12 | 8.33 µM (active)
COc1cc2ncnc(Nc3cccc(Cl)c3)c2cc1OC | 33.2 µM (active)
Cc1oc(=O)oc1CN1CCN(c2cc3c(cc2F)c(=O)c(C(=O)O)c2n3C(C)S2)CC1 (stereo not given) | 14.8 µM (active)
COc1ccc2cc3[n+](cc2c1OC)CCc1cc2c(cc1-3)OCO2 | 11.8 µM (active)
COC(=O)Nc1nc2ccc(Sc3ccccc3)cc2[nH]1 | 10.5 µM (active)
CO[C@@]12[C@H](COC(N)=O)C3=C(C(=O)C(C)=C(N)C3=O)N1C[C@@H]1N[C@@H]12 | 26.4 µM (active)
O=C(O)CSCC(=O)NC1CCSC1=O (stereo not given) | inactive
Cn1nnc2c(C(N)=O)ncn2c1=O | inactive
N[C@@H](C(=O)N[C@@H]1C(=O)N2C(C(=O)O)=C(Cl)CS[C@H]12)c1ccccc1 | inactive
CCC(=O)O[C@]1(C(=O)SCF)[C@H](C)C[C@H]2[C@@H]3C[C@H](F)C4=CC(=O)C=C[C@]4(C)[C@@]3(F)[C@@H](O)C[C@@]21C | inactive
Nc1[nH]c(=O)ncc1F | inactive
CN1CCN(c2c(F)cc3c(=O)c(C(=O)O)cn4c3c2OCN4C)CC1 | inactive
Cc1cccc(N(C)C(=S)Oc2ccc3ccccc3c2)c1 | inactive
COc1cc([C@@H]2c3cc4c(cc3[C@H](O)[C@H]3COC(=O)[C@H]23)OCO4)cc(OC)c1OC | inactive
COc1c(N2CCNC(C)C2)c(F)cc2c(=O)c(C(=O)O)cn(C3CC3)c12 (stereo not given) | inactive
COc1cc(NS(=O)(=O)c2ccc(N)cc2)nc(OC)n1 | inactive
CN(C)c1ccc(C(=C2C=CC(=[N+](C)C)C=C2)c2ccc(N(C)C)cc2)cc1 | 0.0187 µM (active)
CCOCC(O)COc1ccc(NC(=O)CC[S+](C)C)cc1 (stereo not given) | inactive
N=C(N)c1ccc(OCCCCCOc2ccc(C(=N)N)cc2)cc1 | 16.6 µM (active)
